Source: PubChem BioAssay
Results filed as inconclusive are left out. Calls of active or inactive are those of the source. Unless noted, no rule for the calls is given here.

Columns and labels:
[1] = rapamycin-like changes in RPL19A-GFP expression – cell-based, S. cerevisiae, multiplex flow cytometry, primary screen (AID 1862; in the data active = percent of DMSO control GFP below about 86%;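 also: lower values mimic rapamycin by blocking the RPL19A rise seen in DMSO cells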); conditions: S. cerevisiae RPL19A-GFP strain, flow cytometry fluorescence, 3 h; at 10 µM; stronger effect = lower value
[2] = TOR pathway GLN3 branch reporter MEP2-GFP changes – S. cerevisiae, multiplex flow cytometry, primary screen (AID 1867;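 active = GFP response, as percent of the DMSO control, above the screen-wide mean plus 3 SD, about 139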;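 also: median GFP channel fluorescence of barcode-gated MEP2-GFP cells measured by flow cytometry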); conditions: S. cerevisiae MEP2-GFP strain, 3 h, at 10 µM, stronger effect = higher value
[3] = TOR pathway RTG branch CIT2 reporter changes – S. cerevisiae, GFP fusion, multiplex flow cytometry, primary screen (AID 1870;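 active = percent response above a set limit, the screen-wide mean plus 3 SD, cut at about 130% in these data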;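 also: barcoded CIT2-GFP strain pooled with four other GFP strains with rapamycin as positive control; median GFP fluorescence per well over plate mean of DMSO wells so 100% = DMSO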); conditions: S. cerevisiae CIT2-GFP expression, 3 h, at 10 µM, stronger effect = higher value
[4] = TOR pathway LAP4-GFP level changes – S. cerevisiae, multiplex flow cytometry, primary screen (AID 1873;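 active = GFP signal, as percent of the solvent control, above the screen mean plus 3 SD, about 149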); conditions: S. cerevisiae LAP4-GFP expression, 3 h, at 10 µM, stronger effect = higher value
[5] = yeast AGP1-GFP level changes, GLN3 branch – cell-based, multiplex flow cytometry, S. cerevisiae, primary screen (AID 1887;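 active = GFP signal above the screen-wide mean plus 3 SD, that is over about 124.5% of the solvent control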;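 also: AGP1-GFP fusion strain of S. cerevisiae within a five-strain barcoded multiplex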); conditions: 3 h, at 10 µM, stronger effect = higher value
[6] = reduced mouse 2C T cell binding to pMHC/ICAM-1 vesicles – MLPCN validation set, flow cytometry, LFA-1/ICAM-1 modulator project, pilot screen (AID 2523;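 active = response below a set limit, under 55% cells CD8-positive and vesicle-bound, and CD8 cells' 90th-percentile brightness under 279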;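 as to vesicle binding response: mean PE anti-B7-1 fluorescence of CD8+ cells relative to row control; 100% = QL9-loaded vesicles with DMSO vehicle in the same plate row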); conditions: 2C mouse CD8+ T cells, at 7 µM, stronger effect = lower value; double positive events: measured here: CD8+/vesicle+ event percentage
[7] = molecular target: Integrin beta-1 (Homo sapiens) + Integrin alpha-4 (Homo sapiens) (UniProt P13612+P05556); assay: alpha4beta1 integrin LIBS antibody binding reduction – U937 cells, HUTS-21 mAb, flow cytometry, validation set, VLA-4 allosteric modulator project, pilot screen (AID 2674;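 active = inhibition above 50%, about 3 SD of the validation set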;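 also: antibody binding induced by the VLA-4 ligand LDV present at three times its Kd; 0% = LDV ligand with antibody and no compound and 100% = antibody without LDV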); conditions: HUTS-21 LIBS mAb binding, at 6.7 µM, stronger effect = higher value
[8] = calorie-restriction mimetic ROS inhibitors, yeast – validation compound set, pilot screen (AID 2706;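 active = superoxide response below 65% of plate, a cut near 3 SD across the whole screen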;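 also: yeast exposed to compound for one week at 30 degrees C before staining; 100% = mean of all compound wells on the same plate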); conditions: S. cerevisiae aging, superoxide DHE fluorescence; at 10 µM; stronger effect = lower value
[9] = molecular target: Beta-adrenergic receptor kinase 1 (Homo sapiens) (UniProt P25098); assay: GRK2 binders displacing RNA aptamer, biochemical, validation, human GRK2, bead flow cytometry (AID 488806;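 active = aptamer binding inhibition above 30%, about 3 SD of noise from non-fluorescent compounds; inactive = inhibition at or below 30%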); conditions: bead-bound GRK2, FAM-aptamer displacement, at 10 µM, stronger effect = higher value
Chain of Beta-adrenergic receptor kinase 1 (Homo sapiens) (P25098 whole entry, looked up): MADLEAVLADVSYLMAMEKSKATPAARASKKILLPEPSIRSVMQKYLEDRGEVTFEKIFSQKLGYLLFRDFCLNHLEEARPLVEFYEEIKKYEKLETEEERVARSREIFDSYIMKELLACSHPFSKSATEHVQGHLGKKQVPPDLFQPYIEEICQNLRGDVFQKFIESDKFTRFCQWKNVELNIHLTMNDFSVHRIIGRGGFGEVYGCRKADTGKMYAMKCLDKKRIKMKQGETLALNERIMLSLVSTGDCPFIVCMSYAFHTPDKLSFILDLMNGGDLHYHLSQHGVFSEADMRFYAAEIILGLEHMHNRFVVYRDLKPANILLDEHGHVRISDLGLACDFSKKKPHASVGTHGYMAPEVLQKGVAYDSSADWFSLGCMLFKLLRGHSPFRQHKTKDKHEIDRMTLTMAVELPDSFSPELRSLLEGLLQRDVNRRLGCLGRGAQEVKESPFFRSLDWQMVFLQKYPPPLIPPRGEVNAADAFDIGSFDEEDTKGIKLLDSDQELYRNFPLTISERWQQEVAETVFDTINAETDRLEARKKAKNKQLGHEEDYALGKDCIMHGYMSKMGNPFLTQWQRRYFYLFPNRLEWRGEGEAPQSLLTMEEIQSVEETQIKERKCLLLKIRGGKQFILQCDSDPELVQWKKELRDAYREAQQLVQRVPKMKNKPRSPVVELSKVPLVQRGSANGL

[10] = molecular target: Beta-2 adrenergic receptor (Homo sapiens) (UniProt P07550); assay: agonist-induced loss of surface beta2AR – cell-based, FAP fluorogen, flow cytometry, validation set, pilot screen (AID 504459;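 active = percent response above 42, roughly 3 SD of non-fluorescent test compounds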;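 also: agonist-driven loss of surface beta2AR via internalization measured by FAP dye flow cytometry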); conditions: Am2.2-beta2AR cells, at 10 µM, stronger effect = higher value
Chain of Beta-2 adrenergic receptor (Homo sapiens) (P07550 whole entry, looked up): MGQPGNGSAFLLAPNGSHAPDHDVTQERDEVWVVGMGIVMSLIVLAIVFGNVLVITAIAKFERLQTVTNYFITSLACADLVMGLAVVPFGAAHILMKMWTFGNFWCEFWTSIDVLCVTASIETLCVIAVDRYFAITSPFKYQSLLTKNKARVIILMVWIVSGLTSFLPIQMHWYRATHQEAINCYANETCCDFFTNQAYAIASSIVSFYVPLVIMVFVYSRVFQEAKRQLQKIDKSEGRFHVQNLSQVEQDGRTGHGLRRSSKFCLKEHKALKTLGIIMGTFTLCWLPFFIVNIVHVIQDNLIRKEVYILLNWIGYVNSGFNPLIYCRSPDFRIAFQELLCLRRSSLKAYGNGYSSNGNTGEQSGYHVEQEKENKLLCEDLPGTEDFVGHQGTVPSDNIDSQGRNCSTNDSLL

[11] = molecular target: AP-2 complex subunit beta (Homo sapiens) (UniProt P63010); assay: beta-arrestin/AP2 interaction blockers – biochemical, validation set, GST-AP2 beads, flow cytometry, pilot screen (AID 504541;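 active = inhibition above 54%, about 3 SD of non-fluorescent compounds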;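 also: AP2 carries R879A mutation and is captured from E. coli lysate; bead-bound FITC arrestin peptide fluorescence measuring arrestin peptide binding to AP2; 0% = DMSO wells and 100% = excess unlabeled arrestin peptide control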); conditions: FITC arrestin peptide, at 10 µM, stronger effect = higher value
Chain of AP-2 complex subunit beta (Homo sapiens) (P63010 whole entry, looked up, one chain of several): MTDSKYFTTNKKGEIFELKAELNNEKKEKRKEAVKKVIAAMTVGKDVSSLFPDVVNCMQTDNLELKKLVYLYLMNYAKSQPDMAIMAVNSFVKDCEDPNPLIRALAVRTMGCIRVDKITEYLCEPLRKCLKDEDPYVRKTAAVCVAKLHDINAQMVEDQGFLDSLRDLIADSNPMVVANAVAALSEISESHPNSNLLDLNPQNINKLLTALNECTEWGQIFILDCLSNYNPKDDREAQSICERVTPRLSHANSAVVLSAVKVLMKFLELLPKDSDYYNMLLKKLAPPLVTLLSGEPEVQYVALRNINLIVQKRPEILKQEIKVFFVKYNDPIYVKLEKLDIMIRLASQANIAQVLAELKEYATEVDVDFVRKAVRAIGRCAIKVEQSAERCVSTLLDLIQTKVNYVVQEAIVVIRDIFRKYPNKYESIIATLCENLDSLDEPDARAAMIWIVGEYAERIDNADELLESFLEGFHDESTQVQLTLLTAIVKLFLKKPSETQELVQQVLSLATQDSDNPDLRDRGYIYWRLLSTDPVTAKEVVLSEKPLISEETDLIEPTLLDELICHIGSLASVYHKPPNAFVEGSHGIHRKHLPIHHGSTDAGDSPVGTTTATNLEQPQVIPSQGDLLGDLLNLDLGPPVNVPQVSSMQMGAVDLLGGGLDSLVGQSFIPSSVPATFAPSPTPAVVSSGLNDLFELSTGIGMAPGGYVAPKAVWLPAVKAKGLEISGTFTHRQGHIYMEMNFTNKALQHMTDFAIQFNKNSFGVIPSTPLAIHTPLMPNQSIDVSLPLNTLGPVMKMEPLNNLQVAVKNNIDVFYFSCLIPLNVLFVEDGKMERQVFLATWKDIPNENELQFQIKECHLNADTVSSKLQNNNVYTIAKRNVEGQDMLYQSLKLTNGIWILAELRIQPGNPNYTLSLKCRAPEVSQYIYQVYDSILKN

[12] = cytosolic pH regulators acting via V-ATPase – S. cerevisiae, pHLuorin, HTS validation (AID 504600; in the data active = response above about 15%;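 also: plate controls were DMSO for no effect and reference compound for full effect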); conditions: V-ATPase proton transport, at 10 µM, stronger effect = higher value
[13] = system: anti-desmoglein-3 scFv antibody binding to human DSG3; assay: blockers of pathogenic pemphigus antibody–desmoglein-3 binding – biochemical, validation compound set, bead-based, flow cytometry, pilot screen (AID 588368;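 active = binding below the plate cutoff, the plate median minus 3 SD, with a reading above zero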;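 also: signal is the median channel fluorescence of bead-bound GFP antibody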); conditions: Protein G beads, DSG3-Fc, scFv-GFP binding, at 10 µM, stronger effect = lower value
[14] = system: Botulinum neurotoxin type F light chain protease (Clostridium botulinum); assay: Clostridium botulinum type F light chain protease inhibitors, microsphere substrate cleavage, validation (AID 588459); conditions: multiplex microsphere protease substrate cleavage assay, flow cytometry; at 10 µM; stronger effect = higher value
[15] = molecular target: Botulinum neurotoxin type A (Clostridium botulinum) (UniProt P0DPI0); assay: BoNT/A light chain protease inhibitors, biochemical, multiplex microsphere flow cytometry, validation set (AID 588460); conditions: at 10 µM, stronger effect = higher value
Chain of Botulinum neurotoxin type A (Clostridium botulinum) (P0DPI0 whole entry, looked up): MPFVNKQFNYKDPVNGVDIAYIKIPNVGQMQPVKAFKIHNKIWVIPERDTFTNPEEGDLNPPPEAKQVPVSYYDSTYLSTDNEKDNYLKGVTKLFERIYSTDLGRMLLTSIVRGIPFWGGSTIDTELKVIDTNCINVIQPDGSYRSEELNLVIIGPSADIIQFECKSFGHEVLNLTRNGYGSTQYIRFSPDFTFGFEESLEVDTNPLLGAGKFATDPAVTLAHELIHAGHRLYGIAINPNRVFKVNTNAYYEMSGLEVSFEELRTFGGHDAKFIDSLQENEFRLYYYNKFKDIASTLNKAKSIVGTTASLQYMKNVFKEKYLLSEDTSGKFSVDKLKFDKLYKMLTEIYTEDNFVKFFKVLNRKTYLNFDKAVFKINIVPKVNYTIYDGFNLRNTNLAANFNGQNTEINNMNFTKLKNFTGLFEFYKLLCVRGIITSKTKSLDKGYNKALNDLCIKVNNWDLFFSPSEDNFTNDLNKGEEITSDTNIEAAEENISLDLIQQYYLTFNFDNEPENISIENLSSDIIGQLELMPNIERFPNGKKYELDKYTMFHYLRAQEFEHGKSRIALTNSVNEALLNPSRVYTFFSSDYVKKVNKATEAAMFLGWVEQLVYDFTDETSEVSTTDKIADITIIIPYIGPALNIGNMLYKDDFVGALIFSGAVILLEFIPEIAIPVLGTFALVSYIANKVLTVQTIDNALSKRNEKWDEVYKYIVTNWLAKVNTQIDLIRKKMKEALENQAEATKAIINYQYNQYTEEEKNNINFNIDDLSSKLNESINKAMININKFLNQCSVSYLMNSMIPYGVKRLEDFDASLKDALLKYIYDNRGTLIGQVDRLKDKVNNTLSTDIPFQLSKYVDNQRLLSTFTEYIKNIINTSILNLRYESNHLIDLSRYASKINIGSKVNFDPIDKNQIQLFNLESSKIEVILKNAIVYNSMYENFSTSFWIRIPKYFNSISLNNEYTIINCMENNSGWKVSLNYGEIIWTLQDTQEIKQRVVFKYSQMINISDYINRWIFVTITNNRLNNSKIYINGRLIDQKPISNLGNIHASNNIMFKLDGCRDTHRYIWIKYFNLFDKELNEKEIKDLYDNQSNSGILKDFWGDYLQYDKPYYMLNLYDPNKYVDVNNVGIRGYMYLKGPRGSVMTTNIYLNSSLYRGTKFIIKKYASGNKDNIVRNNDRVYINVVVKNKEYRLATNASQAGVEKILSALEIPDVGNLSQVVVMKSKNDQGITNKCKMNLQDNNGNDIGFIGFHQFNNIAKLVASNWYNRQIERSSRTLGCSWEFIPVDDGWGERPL

[16] = molecular target: Lethal factor (Bacillus anthracis) (UniProt P15917); assay: Bacillus anthracis lethal factor inhibition, microsphere flow cytometry protease assay, validation at 10 µM (AID 588461); conditions: multiplex microsphere protease cleavage assay, stronger effect = higher value
Chain of Lethal factor (Bacillus anthracis) (P15917 whole entry, looked up): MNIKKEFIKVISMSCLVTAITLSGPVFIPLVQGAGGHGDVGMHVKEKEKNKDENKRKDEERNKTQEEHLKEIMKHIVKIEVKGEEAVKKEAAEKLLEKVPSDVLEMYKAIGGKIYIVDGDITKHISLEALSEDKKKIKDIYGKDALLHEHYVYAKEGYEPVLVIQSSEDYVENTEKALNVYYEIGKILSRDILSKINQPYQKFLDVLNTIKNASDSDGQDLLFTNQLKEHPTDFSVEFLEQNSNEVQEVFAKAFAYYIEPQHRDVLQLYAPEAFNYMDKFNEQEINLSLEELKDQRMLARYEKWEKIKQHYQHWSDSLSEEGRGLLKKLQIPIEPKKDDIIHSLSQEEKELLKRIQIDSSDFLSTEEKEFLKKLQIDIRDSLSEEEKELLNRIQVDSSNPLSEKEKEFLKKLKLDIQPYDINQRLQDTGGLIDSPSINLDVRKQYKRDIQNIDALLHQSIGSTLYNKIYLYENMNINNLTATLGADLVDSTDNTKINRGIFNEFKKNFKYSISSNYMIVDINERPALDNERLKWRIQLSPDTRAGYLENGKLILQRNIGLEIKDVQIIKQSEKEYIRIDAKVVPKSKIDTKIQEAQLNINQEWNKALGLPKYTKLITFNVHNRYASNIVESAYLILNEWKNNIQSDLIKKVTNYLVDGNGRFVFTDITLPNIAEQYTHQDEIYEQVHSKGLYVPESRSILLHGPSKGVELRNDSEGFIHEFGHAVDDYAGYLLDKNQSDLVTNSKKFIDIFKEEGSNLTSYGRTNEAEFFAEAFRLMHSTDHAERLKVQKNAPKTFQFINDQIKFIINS

[17] = Nile Red efflux blockade in pump-expressing yeast – validation compound set, multiplex, phenotypic, pilot screen (AID 588506;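 active = efflux inhibition above 0.42, the validation set average plus 4 SD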;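 also: Nile Red retained in cells so higher fluorescence means more efflux inhibition; 0 = negative control wells and 1 = enniatin B 25 µM full block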); conditions: S. cerevisiae pump-expressing triplex, Nile Red efflux flow cytometry; at 10 µM; stronger effect = higher value
[18] = molecular target: ATP-binding cassette sub-family B member 6 (Homo sapiens) (UniProt Q9NP58); assay: blockers of ABCB6-driven porphyrin uptake – K562-ABCB6 cells, flow cytometry, validation set, pilot screen (AID 588550;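 active = inhibition above the screen-wide mean plus 3 SD, about 51%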;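 also: 0% = DMSO wells and 100% = benzethonium chloride 70 µM positive control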); conditions: K562-ABCB6 porphyrin accumulation, 1 h, at 10 µM, stronger effect = higher value
Chain of ATP-binding cassette sub-family B member 6 (Homo sapiens) (Q9NP58 whole entry, looked up): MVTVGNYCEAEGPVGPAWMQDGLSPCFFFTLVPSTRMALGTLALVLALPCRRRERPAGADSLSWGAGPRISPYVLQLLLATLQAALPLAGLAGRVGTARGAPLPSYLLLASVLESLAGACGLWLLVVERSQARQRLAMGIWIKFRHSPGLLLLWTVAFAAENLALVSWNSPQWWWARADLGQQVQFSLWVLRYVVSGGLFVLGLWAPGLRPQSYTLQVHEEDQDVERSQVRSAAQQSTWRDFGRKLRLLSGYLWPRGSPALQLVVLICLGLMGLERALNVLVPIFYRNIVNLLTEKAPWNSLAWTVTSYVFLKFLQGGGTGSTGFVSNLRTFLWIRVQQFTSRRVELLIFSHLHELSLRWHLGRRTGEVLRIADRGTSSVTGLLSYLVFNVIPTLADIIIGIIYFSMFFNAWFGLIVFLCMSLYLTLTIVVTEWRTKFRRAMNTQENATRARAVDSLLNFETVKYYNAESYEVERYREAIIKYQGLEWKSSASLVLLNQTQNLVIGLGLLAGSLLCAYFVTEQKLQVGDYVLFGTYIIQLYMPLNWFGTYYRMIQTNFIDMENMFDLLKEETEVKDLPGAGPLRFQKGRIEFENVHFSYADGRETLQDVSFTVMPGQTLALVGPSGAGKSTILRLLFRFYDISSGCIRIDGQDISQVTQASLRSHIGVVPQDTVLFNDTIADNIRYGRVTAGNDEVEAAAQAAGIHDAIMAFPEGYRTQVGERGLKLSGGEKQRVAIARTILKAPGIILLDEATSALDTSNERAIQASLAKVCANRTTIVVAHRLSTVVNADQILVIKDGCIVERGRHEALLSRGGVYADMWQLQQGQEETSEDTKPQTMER

[19] = AML differentiation inducers, ER-HoxA9 marrow cells – cell-based, GFP/MAC1 double positive, flow cytometry, validation set, primary screen (AID 588685;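 active = differentiation response of at least 50%, scaled between solvent and reference control, from cells with both markers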;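 also: compound exposure lasts four days before antibody staining and flow analysis; 0% = DMSO wells and 100% = 5 µM fulvestrant positive control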); conditions: stronger effect = higher value

COP(=O)(OC)C(O)C(Cl)(Cl)Cl (stereo not given)
62.8%: double positive events [6]
inactive: percent of DMSO control GFP [1] 103% | GFP response vs DMSO [2] 98.3% | percent response of DMSO control [3] 102% | GFP response vs DMSO [4] 99.9% | GFP response, % of DMSO [5] 102% | vesicle binding response [6] 230% | inhibition [7] 9.92% | superoxide response (% of plate) [8] 94.8% | aptamer binding inhibition [9] 3% | response [10] -7.88% | inhibition [11] -9.07% | response [12] 0.81% | binding (% of control) [13] 97.9% | inhibition [14] -1% | inhibition [15] -0.6% | inhibition [16] -2.9% | efflux inhibition (fraction of control) [17] -0.17 | inhibition [18] -2% | differentiation response [19] 12.9%

CC1CCC[C@H](O)CCCCCc2cc(O)cc(O)c2C(=O)O1 (stereo not given in full)
active: efflux inhibition (fraction of control) [17] 0.69
inactive: percent of DMSO control GFP [1] 102% | GFP response vs DMSO [2] 99.7% | percent response of DMSO control [3] 106% | GFP response vs DMSO [4] 114% | GFP response, % of DMSO [5] 109% | vesicle binding response [6] 174% | inhibition [7] 19% | superoxide response (% of plate) [8] 111% | aptamer binding inhibition [9] -3% | response [10] -2.64% | inhibition [11] -18.8% | response [12] 6.16% | binding (% of control) [13] 106% | inhibition [14] -0.6% | inhibition [15] 0.6% | inhibition [16] -2.4% | inhibition [18] -7% | differentiation response [19] -4.57%
62.7%: double positive events [6]

CC(C)C(=O)Nc1ccc(S(=O)(=O)N2CC3CC(C2)c2cccc(=O)n2C3)cc1 (stereo not given)
58.5%: double positive events [6]
inactive: percent of DMSO control GFP [1] 97.4% | GFP response vs DMSO [2] 95.2% | percent response of DMSO control [3] 104% | GFP response vs DMSO [4] 86.3% | GFP response, % of DMSO [5] 93.1% | vesicle binding response [6] 184% | inhibition [7] -5.89% | superoxide response (% of plate) [8] 106% | aptamer binding inhibition [9] 3% | response [10] -5.34% | inhibition [11] 10.6% | response [12] -0.52% | binding (% of control) [13] 100% | inhibition [14] 4.8% | inhibition [15] 0.5% | inhibition [16] 0.3% | efflux inhibition (fraction of control) [17] -0.24 | inhibition [18] 2% | differentiation response [19] 13.6%

CN1C[C@H](CNC(=O)OCc2ccccc2)C[C@@H]2c3cccc4c3c(cn4C)C[C@H]21
63.3%: double positive events [6]
inactive: percent of DMSO control GFP [1] 103% | GFP response vs DMSO [2] 101% | percent response of DMSO control [3] 99% | GFP response vs DMSO [4] 104% | GFP response, % of DMSO [5] 108% | vesicle binding response [6] 365% | inhibition [7] -34.3% | superoxide response (% of plate) [8] 125% | aptamer binding inhibition [9] -1% | response [10] 13.7% | inhibition [11] -6.87% | response [12] -0.08% | binding (% of control) [13] 110% | inhibition [14] -0.5% | inhibition [15] 1.5% | inhibition [16] -7.6% | efflux inhibition (fraction of control) [17] 0.04 | inhibition [18] -29% | differentiation response [19] -6.96%

CC(C)CC12CN3CCN(CC(C3)C1O)C2 (stereo not given)
65.4%: double positive events [6]
inactive: percent of DMSO control GFP [1] 89.8% | GFP response vs DMSO [2] 116% | percent response of DMSO control [3] 111% | GFP response vs DMSO [4] 89.7% | GFP response, % of DMSO [5] 105% | vesicle binding response [6] 153% | inhibition [7] -2.27% | superoxide response (% of plate) [8] 91.5% | aptamer binding inhibition [9] -7% | response [10] 4.34% | inhibition [11] -0.1% | response [12] -1.9% | binding (% of control) [13] 110% | inhibition [14] 3.6% | inhibition [15] -0.7% | inhibition [16] -4.5% | efflux inhibition (fraction of control) [17] -0.28 | inhibition [18] 13% | differentiation response [19] 10.6%

c1ccc2c(c1)Nc1ccccc1S2
61.9%: double positive events [6]
inactive: percent of DMSO control GFP [1] 92.8% | GFP response vs DMSO [2] 139% | percent response of DMSO control [3] 95.2% | GFP response vs DMSO [4] 81.4% | GFP response, % of DMSO [5] 84.7% | vesicle binding response [6] 121% | inhibition [7] 12.3% | superoxide response (% of plate) [8] 81.7% | aptamer binding inhibition [9] 2% | response [10] 1.66% | inhibition [11] 9.01% | response [12] -2.45% | binding (% of control) [13] 100% | inhibition [14] -1.5% | inhibition [15] 0.5% | inhibition [16] -2.6% | efflux inhibition (fraction of control) [17] 0.27 | inhibition [18] 9% | differentiation response [19] 1.64%

CCC1(c2ccccc2)C(=O)N(COC)C(=O)N(COC)C1=O
62.2%: double positive events [6]
inactive: percent of DMSO control GFP [1] 102% | GFP response vs DMSO [2] 102% | percent response of DMSO control [3] 103% | GFP response vs DMSO [4] 112% | GFP response, % of DMSO [5] 112% | vesicle binding response [6] 148% | inhibition [7] 10.8% | superoxide response (% of plate) [8] 109% | aptamer binding inhibition [9] 2% | response [10] -14.8% | inhibition [11] 10.8% | response [12] -4.18% | binding (% of control) [13] 102% | inhibition [14] 2% | inhibition [15] -0.2% | inhibition [16] 0.4% | efflux inhibition (fraction of control) [17] 0.12 | inhibition [18] 4% | differentiation response [19] 3.88%

COc1cccc(Oc2c(C)oc3cc(OC(=O)N(C)C)ccc3c2=O)c1
inactive: percent of DMSO control GFP [1] 102% | GFP response vs DMSO [2] 102% | percent response of DMSO control [3] 107% | GFP response vs DMSO [4] 99.1% | GFP response, % of DMSO [5] 99.4% | vesicle binding response [6] 148% | inhibition [7] 5.61% | superoxide response (% of plate) [8] 110% | aptamer binding inhibition [9] 0% | response [10] -2.34% | inhibition [11] 8.84% | response [12] -4.25% | binding (% of control) [13] 101% | inhibition [14] -1.7% | inhibition [15] -0.4% | inhibition [16] -1.2% | efflux inhibition (fraction of control) [17] -0.02 | inhibition [18] 23% | differentiation response [19] -3.11%
60.2%: double positive events [6]
